# Assay results taken from PubChem BioAssay (Tox21).
# Where “and” joins values, the source holds several entries; their conditions need not be identical. Equal values may be shown once. Results filed as inconclusive are left out. A number with no mark means an inactive call. Calls of active or inactive are those of the source. Calls follow the shape of the dose curve; as a rule, active = well fitted cell-killing curve with a large enough effect in the repeat runs; inconclusive = weak or mixed curves, or effect the other way; inactive = flat fitted curve, though single readings scatter.
# Assay: Caspase-3/7 induction in HepG2 cells by small molecules, qHTS cell viability counter screen (AID 1346981); also: nearly all actives have a fitted effect of over 30% in size
# Conditions: CellTiter-Fluor fluorescence, 17 h; series mostly up to 92.4 µM; activity change, negative = cytotoxicity: at the top concentration
# From the text: U.S. Tox21 Program National Center for Advancing Translational Sciences [NCATS] NIH Chemical Genomics Center [NCGC] U.S. Environmental Protection Agency [EPA] National Institutes of Environmental Health Sciences [NIEHS] National Toxicology Program [NTP] U.S. Food and Drug Administration [FDA] Tox21 Assay Overview: Apoptosis is a process of programmed cell death and plays a central role in the development of multicellular organisms. It is a highly regulated process and induces cell death by activating caspases, which are the members of cysteine aspartic acid-specific protease (caspase) family. Caspases involved in apoptosis are classified by their mechanism of action as initiator caspases (caspase-2, -8, -9 and -10) and executioner caspases (caspase-3, -6, and -7). Inhibition of apoptosis results in number of cancers, autoimmune diseases, inflammatory diseases and viral infection. To identify small molecule compounds that induce apoptosis, a homogeneous, luminescent Caspase-Glo 3/7 assay was used. Wild type HepG2 cells were used to screen Tox21 libraries for identifying caspase-3/7 activity inducers. Also cytotoxicity of the compounds was tested in parallel by measuring the cell viability using CellTiter-Fluor assay system in the same wells.
# Tox21 Assay Protocol Summary: HepG2 cells were dispensed at 2,000 per well in 5uL of culture medium into white solid bottom 1536-well plates (Corning Life Sciences, Corning, NY) using a Multidrop Combi (Thermo Scientific, Waltham, MA) dispenser. The assay plates were incubated at 37 C and 5% CO2 for 5hr, and then 23nL of compounds dissolved in DMSO and positive control were transferred using a Pintool station ([…], San Diego, CA). The assay plates were incubated at 37C and 5% CO2 for 17hr. For cytotoxicity read, after 16hr incubation at 37C, 1uL CellTiter-Fluor reagent (Promega Corporation, Madison, WI) was added to each well of the assay plates using Flying Reagent Dispenser (FRD, Aurora Discovery, San Diego, CA). After 1hr incubation at 37C and 5% CO2, the fluorescence signal was quantified using a ViewLux plate reader (PerkinElmer, Shelton, CT).
# % is scaled to controls: 0 for no effect and ±100 for the full control effect; potency is read from the fitted curve at half-maximal effect.
SMILES,"activity change, negative = cytotoxicity",Potency
O=C(O)CCCOc1ccc(Cl)cc1Cl,13.2%,–
CCCCCCCCCCCCN=C(N)N,-9.99% [at 3.27 µM],–
O=S(=O)(c1ccccc1)c1ccccc1,-0.4%,–
CCC(C)Cl (stereo not given),2.17%,–
CC(C)[C@@H](C(=O)O[C@@H](C#N)c1cccc(Oc2ccccc2)c1)c1ccc(Cl)cc1,–,inactive
CC(C)CCON=O,-17.6%,–
C[N+]1(CCC(C(N)=O)(c2ccccc2)c2ccccc2)CCCCC1,0.228% [at 42.5 µM],–
O=C([O-])c1ccccn1.O=C([O-])c1ccccn1.O=C([O-])c1ccccn1.[Cr+3],-1.37%,–
Cc1ncc(C[n+]2csc(CCO)c2C)c(N)n1,1.35%,–
O=[N+]([O-])/C=C/c1ccccc1,–,31.1 µM (active) and 61.1 µM (active)
CCc1ccccc1N,-3.83%,–
CN[C@@H](C)[C@H](O)c1ccccc1,-2.13% [at 42.5 µM],–
COc1cc(CC#N)cc(OC)c1OC,6.75% [at 42.5 µM],–
Cc1nc(N(C)C)nc(OC(=O)N(C)C)c1C,5.42%,–
c1ccc2sc(SNC3CCCCC3)nc2c1,–,inactive
C[C@@H]1C[C@@H]([C@H](O)CC2CC(=O)NC(=O)C2)C(=O)[C@@H](C)C1,–,121 nM (active) and 1.72 µM (active) and 750 nM (active)
c1ccc2c(c1)sc1ccccc12,–,inactive
C[C@]12C=CC3=C4CCC(=O)C=C4CC[C@H]3[C@@H]1CC[C@@H]2O,–,inactive
CCCCCBr,4%,–
CC(C)OC(=O)Cc1ccccc1,0.0128%,–

SMILES,"activity change, negative = cytotoxicity",Potency
CCCSP(=S)(OCC)Oc1ccc(SC)cc1 (stereo not given),-1.51%,–
CC(C)(C)N(NC(=O)c1ccc(Cl)cc1)C(=O)c1ccccc1,–,12.1 µM (active)
Oc1cccc(Cl)c1,-1.89%,–
CC(C)(c1ccccc1)c1cc(-n2nc3ccccc3n2)c(O)c(C(C)(C)c2ccccc2)c1,-4.52% [at 42.5 µM],–
C#C[C@]1(O)CC[C@H]2[C@@H]3CCC4=CC(=O)CCC4=C3C=C[C@@]21CC,-11.6% [at 42.5 µM],–
NNCCO,-0.548%,–
O=C(O)C(O)C(O)C(=O)O (stereo not given),4.2%,–
CC(C)(C#N)C(C)(C)C#N,0.615%,–
CC(Cc1ccccc1)NCc1ccccc1Cl (stereo not given),11.7% [at 42.5 µM],–
O=C(CCl)CCl,–,inactive
NC(=S)c1c(Cl)cccc1Cl,7.7%,–
Nc1ccccc1C(=O)OCC(O)CO (stereo not given),2.8% [at 42.5 µM],–
COc1ccc(C(O)(c2cncnc2)C2CC2)cc1 (stereo not given),4.17%,–
C=CC(=O)OCC,5.08%,–
CCOC(=O)C1OC1(C)c1ccccc1 (stereo not given),–,inactive
CCOP(=O)(O)C(N)=O,1.71%,–
CC(O)CN1CCN(CC(=O)[O-])CCN(CC(=O)[O-])CCN(CC(=O)[O-])CC1.[Gd+3] (stereo not given),-1.31% [at 42.5 µM],–
CC(=O)OC(c1ccccc1)C(Cl)(Cl)Cl (stereo not given),9.22%,–
C=CCc1ccccc1O,0.391%,–
CCCN(CCC)c1c([N+](=O)[O-])cc(C(C)C)cc1[N+](=O)[O-],-0.858%,–
